Inhibition of ligand binding data for 38 compounds are collected here from PubChem BioAssay AID1211 (NMMLSC, 2008).

Structures are written as SMILES. A number with no mark means an inactive call. Calls of active or inactive are those of the source. How the calls were made is not given here.

Sequence of Estrogen receptor (Homo sapiens) (P03372 whole entry, looked up): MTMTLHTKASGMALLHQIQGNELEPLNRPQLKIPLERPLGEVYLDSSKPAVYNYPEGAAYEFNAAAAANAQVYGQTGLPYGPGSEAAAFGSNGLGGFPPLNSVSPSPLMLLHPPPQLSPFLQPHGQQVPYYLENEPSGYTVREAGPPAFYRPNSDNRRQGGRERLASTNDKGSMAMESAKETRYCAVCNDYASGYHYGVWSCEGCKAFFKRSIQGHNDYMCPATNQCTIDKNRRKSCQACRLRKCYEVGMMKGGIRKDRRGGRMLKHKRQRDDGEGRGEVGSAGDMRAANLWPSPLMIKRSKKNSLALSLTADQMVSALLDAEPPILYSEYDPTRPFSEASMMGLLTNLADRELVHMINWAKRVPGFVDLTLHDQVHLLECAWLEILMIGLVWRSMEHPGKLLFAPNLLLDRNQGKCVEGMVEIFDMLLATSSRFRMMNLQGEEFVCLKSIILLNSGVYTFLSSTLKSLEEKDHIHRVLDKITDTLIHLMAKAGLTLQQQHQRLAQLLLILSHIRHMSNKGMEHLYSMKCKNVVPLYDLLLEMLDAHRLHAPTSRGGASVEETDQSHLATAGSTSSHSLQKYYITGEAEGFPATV

This assay has as its target Estrogen receptor (Homo sapiens) (UniProt P03372). The assay is described as follows: displacement of fluorescent estrogen from ERalpha – cell-based, Cos7 ERalpha-GFP, flow cytometry, primary screen (AID 1211).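 Further: 0% = DMSO vehicle wells and 100% = no E2-Alexa633 signal left.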 As to conditions: fluorescent ligand competition, at 10 µM, active compounds read high. Background: In flow cytometry, cells or beads pass a laser one at a time.
Consider `Cc1sc2ncnc(SCC(=O)NC(=O)NCc3ccco3)c2c1C`, for which the inhibition of ligand binding is 19%.

For the compound `CSC(=O)CNC1(Cc2ccc(O)cc2)CCCCC1`, the inhibition of ligand binding is 11%.

Consider `CCC(Oc1ccc2c3c(c(=O)oc2c1C)CCC3)C(=O)OC` (stereo not drawn), for which the inhibition of ligand binding was 15%.

For the compound `Oc1ccc2c(c1)c1c3n2CCNC3CCC1` (stereo not drawn), the inhibition of ligand binding is 0%.

As for `CC(C)C1Nc2ccc(C(=O)O)cc2C2C=CCC21` (stereo not drawn), the inhibition of ligand binding is 36%.

In the case of `CCOc1cc2c(cc1OCC)C(C1CCCCC1)NCC2` (stereo not drawn), the inhibition of ligand binding is 1%.

As for `Nc1nc(N)c2sc3nc4c(cc3c2n1)CCC4`, the inhibition of ligand binding was 17%.

Turning to `COc1cc([C@@H]2Nc3ccc(S(=O)(=O)Nc4ccccc4F)cc3[C@@H]3C=CC[C@@H]32)cc(OC)c1OC`, the inhibition of ligand binding was 5%.

As to `COC(=O)c1ccc(C2Nc3ccc(/C(C)=N/NC(=O)C(OC)c4ccccc4)cc3C3C=CCC32)cc1` (stereo not drawn), the inhibition of ligand binding is 0%.

As for `CCOc1ccc(NS(=O)(=O)c2ccc3c(c2)[C@H]2C=CC[C@H]2[C@@H](c2ccc([N+](=O)[O-])cc2)N3)cc1`, the inhibition of ligand binding is 9%.

For the compound `CC(=O)NC12CC3CC(C1)CC(C(=O)OCC(=O)Nc1ncc(Cl)c(C)c1Cl)(C3)C2`, the inhibition of ligand binding is 21%.

With `Cc1c(O)ccc2c3c(c(=O)oc12)CCCC3`, the inhibition of ligand binding was 0%.

For the compound `CCOC(=O)c1c(N)sc2c1CC(C)(C)NC2(C)C`, the inhibition of ligand binding was 8%.

As to `COc1ccc(-c2nnc(SCC(=O)c3cc(C)n(Cc4cccs4)c3C)o2)cc1`, the inhibition of ligand binding is 35%.

In the case of `Oc1ccc(-c2[nH]nc(-c3ccccc3)c2-c2nc3ccccc3[nH]2)cc1`, the inhibition of ligand binding is 33%.

For `COc1ccc(CNC(=O)COC(=O)c2cc(-c3ccco3)nc3ccccc23)cc1`, the inhibition of ligand binding was 20%.

`CC1(C)Cc2[nH]c3ccccc3c2C(C)(C)N1`: the inhibition of ligand binding was 6%.

For the compound `Cc1ccc2c(c1)C1C=CCC1C(C(=O)O)N2` (stereo not drawn), the inhibition of ligand binding is 0%.

For `COc1ccc(NS(=O)(=O)c2ccc3c(c2)[C@H]2C=CC[C@H]2[C@@H](c2cccc(OC)c2OC)N3)cc1`, the inhibition of ligand binding was 0%.

As to `O=C(c1cccs1)N1N=C(c2ccccc2)CC1c1ccc(O)cc1` (stereo not drawn), the inhibition of ligand binding was 21%.

Turning to `CC1Cc2ccccc2N1C(=O)CSc1nnc(-c2ccc(S(=O)(=O)N3CCCC3)cc2)o1` (stereo not drawn), the inhibition of ligand binding is 56%.

For `CC1CCN(Cc2c(O)ccc3c4c(c(=O)oc23)CCC4)CC1`, the inhibition of ligand binding was 0%.

Consider `CCOc1cc2c(c([N+](=O)[O-])c1)NC(c1ccc(Cl)cc1)C1CC=CC21` (stereo not drawn), for which the inhibition of ligand binding is 0%.

`CC(=O)Oc1ccc2c(c1)CCC1C2C(O)CC2(C)C(=O)CCC12` (stereo not drawn): the inhibition of ligand binding is 15%.

Turning to `COCCCn1c(Cc2csc(Nc3cccc(Cl)c3)n2)nnc1SCC(=O)OC1CCCCC1`, the inhibition of ligand binding is 37%.

On to `O=C(O)c1ccc2c(c1)C1C=CCC1C(c1cc3c(cc1Br)OCO3)N2` (stereo not drawn), for which the inhibition of ligand binding was 79% (active).

Turning to `COc1ccc2[nH]c3c(c2c1)CCNC3C1CC=C(C)CC1` (stereo not drawn), the inhibition of ligand binding is 0%.

As for `CC(C)CN(Cc1c(O)ccc2c3c(c(=O)oc12)CCC3)CC(C)C`, the inhibition of ligand binding is 6%.

As for `Cc1cc(C(C)CO)cc(C(C)(C)C)c1O` (stereo not drawn), the inhibition of ligand binding is 21%.

Consider `CC1CCCC(C)N1Cc1c(O)ccc2c3c(c(=O)oc12)CCC3` (stereo not drawn), for which the inhibition of ligand binding was 13%.

Take `COc1cccc(NS(=O)(=O)c2ccc3c(c2)C2C=CCC2C(c2ccc(C(=O)O)cc2)N3)c1` (stereo not drawn): the inhibition of ligand binding is 37%.

Regarding `Nc1ccc2nc3n(c(=O)c2c1)CCC3`, the inhibition of ligand binding is 34%.

For `CCN(c1ccccc1)S(=O)(=O)c1ccc2[nH]cc(C(=O)NCCOC)c(=O)c2c1`, the inhibition of ligand binding was 22%.

`COc1cc([N+](=O)[O-])cc2c1NC(c1ccc(Cl)cc1)C1CC=CC21` (stereo not drawn): the inhibition of ligand binding is 46%.

Take `CC(=O)c1ccc2c(c1)C1C=CCC1C(c1ccncc1)N2` (stereo not drawn): the inhibition of ligand binding is 9%.

Turning to `Cc1cc(C)c2c(c1)[C@@H]1C=CC[C@@H]1[C@H](c1ccc(S(=O)(=O)N3CCOCC3)cc1)N2`, the inhibition of ligand binding is 66% (active).

Turning to `O=C(NC1CC1)c1ccc2c(c1)C1C3CCC(C3)C1C(c1ccccc1)N2` (stereo not drawn), the inhibition of ligand binding is 86% (active).

For the compound `COc1cc(C2CC(=O)Nc3c2ccc2ccccc32)cc(Cl)c1O` (stereo not drawn), the inhibition of ligand binding was 0%.
